Several values for one entry are separate records, joined by “and”; a condition that tells them apart may be missing. Equal entries are not always repeated. Records with an inconclusive call do not appear. Some structures have more than one record in an assay (separate samples or runs), and their calls can disagree. Activity calls are given as the source filed them. The call rests on the fitted dose curve; in most records, active means well fitted inhibition curve with a large enough effect; inconclusive means small, poorly fitted or top-dose-only effect; inactive means flat fitted curve, though single readings scatter.
Columns and labels:
[1] = test system: CRL-7250; experiment: Cytotoxic Profiling of Annotated Libraries Using Quantitative High-Throughput Screening (AID 1296008); details: Five cell lines viability, CellTiter-Glo ATP luminescence, 48-72 h; max response: active compounds read low; further: potency means the concentration at half of the fitted maximal effect; on max response: on the % scale 0 is the no-effect control and ±100 the full control effect
Method in brief: (§1)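 Cells exposed to compounds for 48 or 72 hr at 37 degrees Celsius. Viability read as ATP-coupled luminescence with CellTiter-Glo after 10 min at room temperature.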

[2] = test system: HEK293; experiment: as above; details: Five cell lines viability, CellTiter-Glo ATP luminescence, 48-72 h; max response: active compounds read low
Method in brief: as §1

[3] = test system: HaCat; experiment: as above; details: Five cell lines viability, CellTiter-Glo ATP luminescence, 48-72 h; max response: active compounds read low
Method in brief: as §1

[4] = test system: KB-3-1; experiment: as above; details: Five cell lines viability, CellTiter-Glo ATP luminescence, 48-72 h; max response: active compounds read low
Method in brief: as §1

[5] = test system: NIH3T3; experiment: as above; details: Five cell lines viability, CellTiter-Glo ATP luminescence, 48-72 h; max response: active compounds read low
Method in brief: as §1

[6] = test system: HACAT; experiment: qHTS assay to identify novel small-molecules to repurpose for Merkel cell carcinoma treatment (AID 1296009); details: MCC and control cell lines, CellTiter-Glo viability, 72 h; further: potency means the concentration at half of the fitted maximal effect
Method in brief: (§2)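 Cells were treated for 72 hr at 37 degree celsius with compounds in 8- or 11-point dose response. Viability was read by CellTiter-Glo luminescence, normalized to no-cell (cytotoxicity) and DMSO controls.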

[7] = test system: HEK293T; experiment: as above; details: MCC and control cell lines, CellTiter-Glo viability, 72 h; at 44.8 µM (top of the series) unless noted
Method in brief: as §2

[8] = test system: MCC-13; experiment: as above; details: MCC and control cell lines, CellTiter-Glo viability, 72 h; series mostly up to 46 µM
Method in brief: as §2

[9] = test system: TAB165; experiment: qHTS profiling for inhibitors of Plasmodium falciparum proliferation (AID 504749);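 further: 0% = DMSO vehicle and full inhibition = artemisinin control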; details: P. falciparum in erythrocytes, SYBR Green DNA, 72 h; series mostly up to 28.7 µM
Method in brief: (§3)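 P. falciparum-infected erythrocytes (0.3% parasitemia, 2.5% hematocrit) incubated with compound 72 h at 37 C, 5% CO2. Parasite DNA detected by SYBR Green after lysis, overnight at room temperature; normalised to 0.29 uM artemisinin and DMSO.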

[10] = test system: W2; experiment: as above; details: P. falciparum in erythrocytes, SYBR Green DNA, 72 h; series mostly up to 28.7 µM
Method in brief: as §3

[11] = at 44.8 µM (top of the series) unless noted
Further: nearly all actives have a fitted effect of over 60% in size.

CC(C)CNc1ccnc(NCc2csc(-c3ccccc3)n2)n1
active: Potency [1] 1.3 µM | Potency [2] 5.26 µM and 1.64 µM | Potency [3] 16.4 µM | Potency [4] 14.6 µM | Potency [5] 23.1 µM
inactive: max response [1] -19.9% | max response [3] -4.23% | max response [5] -17.2%

CN(C)c1nc(Cc2ccc(NC(=O)c3ccc(C(F)(F)F)cc3)cc2)nc(N(C)C)c1CC(=O)O
inactive: outcome [1] | max response [2] 3.18% | outcome [2] | outcome [3] | max response [4] 4.62% | outcome [4] | max response [5] -4.49% and 4.34% | outcome [6, 11] | outcome [7] | Potency [8]

CCCCn1c(=O)n(Cc2ccccc2F)c(=O)c2[nH]c(Cc3ccc(NC(C)=O)cc3)nc21
inactive: max response [1] -20% and 4.17% | max response [2] -5.59% and -2.73% | max response [3] -7.85% | outcome [3] | max response [4] -6.11% | outcome [4] | max response [5] -1.2% and 4.04% | outcome [6, 11] | Potency [8]

Cc1ccccc1C(C(=O)NC1CCCCC1)N(C(=O)CNc1ccc(C#N)cc1)c1cccc(F)c1 (centres undefined)
inactive: max response [1] 4.34% | outcome [1] | max response [2] -1.85% | outcome [2] | max response [3] -5.11% | outcome [3] | max response [4] 5.31% | outcome [4] | max response [5] -3.8% and -0.279% | outcome [6, 11] | outcome [7] | Potency [8]

CCN1C[C@H](C)n2c(c(O)c3c(=O)n(Cc4ccc(F)c(Cl)c4)nc(C(=O)NC)c32)C1=O
inactive: max response [1] -6.85% | outcome [1] | max response [2] 1.12% | outcome [2] | max response [3] -5.77% and -3.93% | max response [4] 3.26% and 8.63% | outcome [4] | max response [5] 0.921% and -1.89% | outcome [7] | Potency [8]

COc1cc2ncnc(Nc3cc(Br)c(O)c(Br)c3)c2cc1OC
inactive: max response [1] -9.02% and 1.18% | max response [2] 0.846% | outcome [2] | max response [3] -28.8% | outcome [4] | max response [5] -4.77% | outcome [5] | outcome [7] | Potency [8]

COc1ccc(-c2ccc3ncc4c(c3c2)n(-c2ccc(N3CCNCC3)c(C(F)(F)F)c2)c(=O)n4C)cn1
active: Potency [2] 9.2 nM | Potency [3] 3.7 nM and 58 nM | Potency [4] 16.6 nM and 41.1 nM | Potency [5] 0.0053 µM
inactive: max response [1] -103% | max response [2] -112%

CC1=C(C(=O)Nc2cc3cn[nH]c3cc2F)C(c2ccc(C(F)(F)F)cc2)CC(=O)N1 (centres undefined)
inactive: max response [1] 1.25% | outcome [1] | outcome [2] | max response [3] 3.22% | outcome [3] | max response [4] 1.78% and 8.86% | max response [5] -7.07% | outcome [6, 11] | outcome [7]

COc1ccnc(CS(=O)c2nc3ccc(OC(F)F)cc3[nH]2)c1OC (centres undefined)
inactive: Potency [9] | Potency [10] | max response [1] 3.58% | outcome [2] | max response [3] -12.5% | outcome [3] | max response [4] -0.194% and 5.88% | max response [5] -24% | outcome [5] | outcome [6, 11] | outcome [7] | Potency [8]

CC[C@]1(O)C[C@H]2CN(CCC3=c4ccccc4=N[C]3[C@@](C(=O)OC)(c3cc4c(cc3OC)N(C)[C@H]3[C@@](O)(C(N)=O)[C@H](O)[C@]5(CC)C=CCN6CC[C@]43[C@@H]65)C2)C1
active: Potency [1] 0.0935 µM | Potency [2] 16.6 nM | Potency [4] 0.0059 µM
inactive: max response [3] -10.4%

COc1nccc(-c2c(-c3ccc(F)cc3)ncn2C2CCNCC2)n1
inactive: max response [1] -23.7% and 3.35% | max response [2] -20% | max response [3] -7.28% and 1.1% | max response [4] -17.7% | outcome [4] | max response [5] -16.2% | Potency [8]
active: Potency [2] 3320 nM

CC(C)(OCc1nn(Cc2ccccc2)c2ccccc12)C(=O)O
inactive: max response [1] 1.06% | outcome [1] | max response [2] 0.564% | outcome [2] | max response [3] 3.78% | outcome [3] | max response [4] 5.01% and 9.63% | max response [5] 2.54% and 3.58% | outcome [6, 11] | outcome [7] | Potency [8]

C[C@H](c1ccc(F)cc1CCCC(=O)O)N(c1cc(F)ccc1F)S(=O)(=O)c1ccc(Cl)cc1
inactive: max response [1] -0.7% and -8.45% | max response [2] -10.5% | outcome [2] | outcome [3] | max response [4] -5.45% and 4.45% | max response [5] -19.7% and 4.43% | outcome [6, 11] | outcome [7] | Potency [8]

COc1nc(C)cnc1NS(=O)(=O)c1cccnc1-c1ccc(-c2nnco2)cc1
inactive: max response [1] 1.92% and 1.59% | outcome [2] | max response [3] 3.49% | outcome [3] | max response [4] -0.147% | outcome [4] | max response [5] -2.15% | outcome [5] | outcome [6, 11] | outcome [7] | Potency [8]

CC1CCN(c2cc(N3CCN(C)CC3)ccc2NC(=O)c2cc(C#N)c[nH]2)CC1
inactive: outcome [1] | max response [2] 0.425% | max response [3] 2.9% | outcome [3] | max response [4] 9% and 4.39% | max response [5] 3.51% and 0.269% | outcome [6, 11] | Potency [8]

C[C@@]1(C(=O)Nc2ccc(F)nc2)CCCN1c1nc(Nc2cc(C3CC3)[nH]n2)c2cccn2n1
inactive: max response [3] -23.7% | max response [4] -30.1%
active: Potency [1] 11.8 µM and 11.6 µM | Potency [2] 3720 nM

c1ccc(CNc2nc(N3CCOc4ccccc43)nc3c2CCCC3)cc1
inactive: max response [1] 3.99% | outcome [1] | max response [3] -18.6% and -15.3% | max response [4] 8.67% and -13.6% | max response [5] 3.56% | outcome [5] | Potency [8]

c1cc(OCCN2CCCCC2)cc(-c2n[nH]c3ccc(-c4ncn[nH]4)cc23)c1
inactive: max response [1] -3.49% | outcome [1] | outcome [3] | max response [4] -21.9% | max response [5] -3.48% and 4.45% | outcome [6, 11] | Potency [8]

O=C(O)CCNc1cc(N2CCc3ccccc3CC2)nc(-c2ccccn2)n1
inactive: max response [1] -1.59% and -1.08% and -1.74% | max response [2] 1.95% and -5.12% | outcome [2] | max response [3] -11.8% | outcome [3] | max response [4] -6.65% and -1.07% | outcome [4] | max response [5] -1.17% and -17.2% and -11.6% | outcome [6, 11] | outcome [7] | Potency [8]

Cc1ccccc1-n1c(Cn2nc(-c3cccc(O)c3)c3c(N)ncnc32)nc2cccc(C)c2c1=O
active: Potency [1] 2.64 µM | Potency [8] 18.7 µM
inactive: outcome [1] | outcome [3] | max response [4] 4.26% and -1.18% | max response [5] -4.97% | outcome [5] | outcome [6, 11]

CN1C(=O)C(Cc2c[nH]c3ccccc23)NC1=S (centres undefined)
inactive: max response [1] 3.65% and -1.79% | max response [2] 1.8% | outcome [2] | outcome [3] | max response [4] 2.81% | outcome [4] | max response [5] -1.6% and -5.02% | outcome ([6]; at 17.4 µM (top of the series)) | outcome ([6]; at 44.8 µM (top of the series)) | outcome [7] | Potency [8]

CCN1CCN(c2ccc(Nc3cc(N(C)C(=O)Nc4c(Cl)c(OC)cc(OC)c4Cl)ncn3)cc2)CC1
inactive: max response [3] 4.46% | max response [4] 8.02% | outcome [5] | Potency [8]
active: Potency [1] 7.31 µM | Potency [2] 16400 nM | Potency [3] 8.2 µM | Potency [4] 23.1 µM

Cc1cnc(-c2cc(N3CCN(C(=O)CCS(C)(=O)=O)CC3)ncc2Cl)c(C)c1
inactive: max response [1] 2.67% | outcome [1] | max response [2] 2.19% | outcome [2] | outcome [3] | max response [4] 3.56% and 2.16% | outcome [5] | outcome [6, 11] | outcome [7] | Potency [8]

C[C@@]1(c2cc(-c3cncnc3)c(F)cc2F)CCSC(N)=N1
inactive: max response [1] 3.38% and -17.5% | max response [2] 1.85% and -22.9% | max response [3] -8.12% and -24.8% | max response [4] -3.27% | outcome [4] | max response [5] -1.07% | outcome [5] | Potency [8]

COC(=O)N1CCN(Cc2cccc(NC(=O)Nc3ccc(C)nc3)c2F)CC1
inactive: max response [1] -17.2% | outcome [1] | max response [3] 3.64% and 2.27% | max response [4] -23.5% | max response [5] -1.49% | outcome [5] | Potency [8]

COc1cc(Nc2nc3ccccc3nc2NS(=O)(=O)c2ccc(NC(=O)c3ccc(C)c(OC)c3)cc2)cc(OC)c1
inactive: max response [1] -27.1% and -5.83% | outcome [2] | max response [3] -23.6% and -15% | max response [4] 6.27% | outcome [4] | max response [5] -5.22% | outcome [5] | outcome [7] | Potency [8]

Cc1cnc(Nc2cccc(CN3CCOCC3)c2)nc1Nc1cccc(S(=O)(=O)NC(C)(C)C)c1
inactive: outcome [1] | outcome [2] | max response [3] -19.2% | outcome [3] | max response [4] 6.82% | max response [5] -17.3% | outcome [6, 11] | outcome [7] | Potency [8]
active: Potency [4] 2.31 µM

Clc1ccc(C2(c3ccc(-c4cn[nH]c4)cc3)CCNCC2)cc1
inactive: outcome [3] | outcome [6, 11]
active: Potency [1] 3.72 µM and 7.31 µM | Potency [2] 5.26 µM and 10.3 µM | Potency [3] 13 µM | Potency [4] 16.6 µM and 16.4 µM

CNC(=O)c1c(-c2ccc(F)cc2)oc2cc(N(CCO)S(C)(=O)=O)c(C3CC3)cc12
inactive: max response [1] -2.04% | outcome [2] | max response [4] -0.402% | max response [5] -17.1% | outcome [7]
active: Potency [1] 11.8 µM

Nc1ccc(-c2ccc3ncc4ccc(=O)n(-c5cccc(C(F)(F)F)c5)c4c3c2)cn1
inactive: max response [1] -76.7%
active: Potency [1] 0.0461 µM | Potency [2] 13.2 nM | Potency [3] 2.64 µM and 2.91 µM | Potency [4] 4.2 nM and 65.1 nM | Potency [5] 20.9 nM and 103 nM

Reference: PubChem BioAssay (NCATS)
